Twelve compounds from article PMC5540273 (PLoS ONE, 2017) can be followed below.

pKd: −log10 of the molar value. Some results are limits rather than exact numbers.
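Also: kd values determined as follow-up on hits from a single-replicate KINOMEscan panel screen.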

The test system of this test is ERBB4.
The term pKd denotes −log10 of the Kd, conventionally taken in molar units. Low readings indicate a high Kd, high ones a low Kd. As to `COc1cc2ncnc(Nc3ccc(OCc4ccccc4Br)c(Cl)c3)c2cc1OC.Cl` [GI261590], the pKd was 7.57.

Turning to `Fc1cccc(COc2ccc(Nc3ncnc4cc[nH]c34)cc2Cl)c1`, the pKd was 6.49.

In turn, `O=c1cc(N2CCOCC2)nc2n(Cc3cccc(Cl)c3)ccn12` [GSK2296823] showed a pKd of less than 5.00.

The compound `Fc1cccc(COc2ccc(Nc3ncnc4sc(-c5ccc[nH]5)cc34)cc2Cl)c1` [GW707818] had a pKd of 6.25.

As for `Cl.c1ccc(Cn2ncc3cc(Nc4ncnc5ccccc45)ccc32)cc1` [GW273749], the pKd is 7.21.

`Cn1ccc2ncnc(Nc3ccc(Oc4cccc(Cl)c4)c(Cl)c3)c21` showed a pKd of 7.13.

For `OCCOCCn1ccc2ncnc(Nc3ccc(Oc4cccc(Cl)c4)c(Cl)c3)c21`, the pKd is 7.11. The pKd values of the last two compounds are within 0.2 log units of each other.

Regarding `CS(=O)(=O)CCNCc1ccc(-c2ccc3ncnc(Nc4ccc(OCc5ccccc5)c(Cl)c4)c3c2)o1.Cl` [GW574783], the pKd is 7.55.

As for `Cl.c1ccc(Cn2ccc3cc(Nc4ncnc5ccccc45)ccc32)cc1` [GW275568], the pKd was 6.85. This pKd is 0.70 log units lower than that of the compound before.

The compound `Fc1cccc(COc2ccc(Nc3ncnc4nn5ccccc5c34)cc2Cl)c1` [GW689066] had a pKd of 6.80.

With `O=C(CCO)NCCn1ccc2ncnc(Nc3ccc(Oc4cccc(C(F)(F)F)c4)c(Cl)c3)c21`, the pKd is 7.00.

Take `CS(=O)(=O)CCNCc1nc(-c2ccc3ncnc(Nc4ccc(OCc5cccc(F)c5)c(Cl)c4)c3c2)cs1.Cl` [GW583340]: the pKd was 7.59.
